Nrf2 block = Nrf2 qHTS screen for inhibitors | A549 ARE-Fluc reporter, luciferase luminescence, 18-24 h | Potency, µM (top dose mostly 46 µM), inactives show at the top dose activity change, negative = inhibition, hits mostly inhibitors | 2.1% of 360,000 active; also: % is scaled to controls: 0 for no effect and ±100 for the full control effect; nearly all actives have a fitted effect of over 60% in size
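In this cell-based qHTS, ARE-driven firefly luciferase in A549 cells reports Nrf2 activity; the luminescent signal after BugLite lysis is the measured value, with a prior CellTiter-Fluor read for cell health.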
TGFb inhibitor = qHTS for Inhibitors of TGF-b; Potency, µM (series often up to 46.1 µM), inactives show top-dose activity, negative = inhibition, usual class: inhibitors; 1.2% of 410,000 active; HepG2 CAGA-GFP TGF-b/SMAD3 reporter, GFP fluorescence, 18 h; TGF-beta stimulated, 500 pg/mL final; also: % is scaled to controls: 0 for no effect and ±100 for the full control effect; nearly all actives have a fitted effect of over 65% in size
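HEPG2 CAGA-GFP reporter cells (1000/well, DMEM with 1% FBS) received compounds, then recombinant TGF-beta at 500 pg/mL final for 18 hours at 37 degrees C. Per-cell GFP summed per well was normalised to unstimulated and stimulated DMSO controls before curve fitting.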
Nrf2 activator = qHTS of Nrf2 Activators; AREc32 ARE-luciferase reporter (MCF7-derived line), luminescence, 24 h; Potency, µM (series often up to 46.1 µM), for inactives: at the top dose activation, usual class: activators; 0.31% of 410,000 active; also: % of control where 0% means no effect; nearly all actives have a fitted effect of over 65% in size
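ARE activation measured as luciferase luminescence (Steady-Glo, 30 min RT) in AREc32_Fluc cells after 24 hr compound exposure at 37 deg C, 5% CO2; cells seeded overnight at 1000/well in OPTI-MEM, 5% FBS.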
HepG2 tox-1 = qHTS for Inhibitors of TGF-b: Cytotox Counterscreen | HepG2 CAGA-GFP viability, ATP luminescence, 18 h | 0.76% of 410,000 active | Potency, µM (highest dose often 46.1 µM), inactives show at the top dose activity change, negative = cytotoxicity, hits mostly cytotoxic | AID 588856, 2011
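CellTiter-Glo luminescence gave cytotoxicity after 18 hours at 37 degrees C. The cells were HepG2 CAGA-GFP in 1% FBS DMEM, stimulated with 500 pg/mL TGF-beta after compound addition. %Activity was normalised to no-cell wells (complete cell-killing) and DMSO (no toxicity), and curves were fitted and classified.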
A549 tox = Nrf2 qHTS screen for inhibitors: counterscreen for cytotoxicity; A549 ARE-Fluc cells, CellTiter-Fluor viability, 18-24 h; Potency, µM (titrated, usually from 46 µM), without a hit: at the top dose activity change, negative = cytotoxicity, hits mostly inhibitors; 0.16% of 390,000 active; AID 504648, 2011; also: % is scaled to controls: 0 for no effect and ±100 for the full control effect
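A549 ARE_Fluc cells in 5% FBS OPTI-MEM were exposed to compounds in concentration-response for 18-24 h at 37 deg C. Viability was read by CellTiter-Fluor fluorescence (Ex 405/Em 525) after 30 min, before the luciferase read.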
TGFb CAGA inh = qHTS for Inhibitors of TGF-b: Confirmation of Cherry Picks. shares compounds with TGFb inhibitor. HepG2 CAGA-GFP TGF-b reporter, GFP fluorescence, 18 h; cells stimulated with TGF-beta, 500 pg/mL. Potency, µM (series often up to 46.1 µM), without a hit: at the highest dose activity, negative = inhibition, usual class: inhibitors. 63% of 1,600 active; also: % is scaled to controls: 0 for no effect and ±100 for the full control effect; nearly all actives have a fitted effect of over 65% in size
HepG2 tox-2 = qHTS for Inhibitors of TGF-b: Cytotox Counterscreen for Cherry Picks; shares compounds with TGFb inhibitor; HepG2 CAGA-GFP viability, ATP luminescence, 18 h; cells stimulated with TGF-beta, 500 pg/mL; Potency, µM (highest dose often 46.1 µM), without a hit: at the highest dose activity, negative = cytotoxicity, most hits filed as inhibitors; 27% of 1,600 active; also: % is scaled to controls: 0 for no effect and ±100 for the full control effect; nearly all actives have a fitted effect of over 70% in size
TGFb CCL64 inh = qHTS for Inhibitors of TGF-b: CCL64 Cells Orthogonal Assay for Cherry Picks. Potency, µM (highest dose often 46.1 µM), inactives show at the top dose activity, negative = inhibition, most hits filed as inhibitors. CCL64 CAGA-GFP reporter, TGF-b stimulated, GFP fluorescence, 18 h. 41% of 1,600 active. shares compounds with TGFb inhibitor; also: nearly all actives have a fitted effect of over 65% in size
COP TGFb inh = qHTS for Inhibitors of TGF-b: Hit Validation in HepG2 Cells using COP promoter | shares compounds with TGFb inhibitor | Potency, µM (series often up to 46.1 µM), for inactives: top-dose activity, negative = inhibition, most hits filed as inhibitors | AID 720537, 2013 | HepG2 COP-GFP TGF-b reporter, GFP fluorescence, 18 h; cells stimulated by added recombinant TGF-beta | 3% of 1,600 active; also: nearly all actives have a fitted effect of over 70% in size
Active calls of the source: *; u = inconclusive; x = not tested or not shown; ! = not confirmed by another sample. Only some compounds are listed: those with a hit (about 3.6% of all), similar ones and a draw of the others. Calls follow the shape of the dose curve; as a rule, active = well fitted curve in the direction sought with a large enough effect; inconclusive = small, poorly fitted or top-dose-only effect, or another doubt; inactive = no such curve, though single readings can be large; an effect the other way counts as inactive or inconclusive. Potency is read from the fitted curve at half-maximal effect.

SMILES	Nrf2 block	TGFb inhibitor	Nrf2 activator	HepG2 tox-1	A549 tox	TGFb CAGA inh	HepG2 tox-2	TGFb CCL64 inh	COP TGFb inh
NS(=O)(=O)c1cc(C(=O)OCC(=O)Nc2ccccc2[N+](=O)[O-])ccc1Cl	-4%	10%	2%	-12%	1%	x	x	x	x
O=C1C(Oc2ccccc2)C(c2cccs2)N1Cc1ccc2c(c1)OCO2 (centres undefined)	-21%	u	0%	-37%	-7%	x	x	x	x
COc1ccccc1NS(=O)(=O)c1ccc2oc(SCC(C)=O)nc2c1	u	-10%	3%	8%	-5%	x	x	x	x
CCCCC(CC)COC(=O)c1ccc(N(C)C)cc1 (centres undefined)	6%	-10%	-1%	-1%	1%	x	x	x	x
CCCn1nc(NC(=O)c2cccs2)c2cc3ccc(C)cc3nc21	u	-11%	6%	-17%	u	x	x	x	x
COC(=O)/C(C#N)=C/c1c(Oc2cc(C)cc(C)c2)nc2c(C)cccn2c1=O	7%	-3%	0%	-29%	0%	x	x	x	x
CC1CCCC(C)N1C(=O)COC(=O)CNC(=O)C12CC3CC(CC(C3)C1)C2 (centres undefined)	2%	28%	0%	1%	-2%	x	x	x	x
O=C(COC(=O)c1cccs1)NCCc1ccc(F)cc1	u	0%	0%	3%	-7%	x	x	x	x
CCOc1ccc(NC(=O)CSc2ncc(-c3ccc(F)cc3)n2Cc2ccco2)cc1	u	16µM*	0%	-25%	u	26µM*	u	u	39%
COc1ccc(COc2cc(-c3cccc(OC)c3)nc3ccc(N)cc23)cc1	24%	7.1µM*	0%	-1%	-7%	3.3µM*	-19%	1.8µM*	-20%
Cc1ccc(CNc2ccc(O)cc2)cc1	u	10µM*	19%	-103%	-21%	23µM*	u	u	u
COc1ccc(-c2ccc(NS(=O)(=O)c3ccc(C(C)=O)cc3)cc2)nn1	x	-25%	1%	-29%	0%	x	x	x	x
Cc1ccc(C(=O)C2CCN(CC(=O)Nc3nc(C)cs3)CC2)cc1	-3%	u	2%	-1%	0%	18µM*	-13%	5%	0%
CCOC(=O)C1=C[C@@H](C(C)(C)C)N(S(=O)(=O)c2ccc(C)cc2)[C@H]1c1ccccc1	x	u	3%	-25%	x	x	x	x	x
O=C(c1cc(-c2ccc(Br)cc2)nc2ccccc12)N1CCN(c2ccccc2O)CC1	u	11µM*	4%	-2%	-9%	6.5µM*	u	u	2%
CCn1c2ccccc2c2cc(NC(=O)c3cc(OC)c(OC)c(OC)c3)ccc21	-7%	0.79µM*	0%	11%	-20%	0.37µM*	-29%	1.3µM*	16%
CCOc1ncccc1C(=O)Nc1ccc(C)c(S(=O)(=O)N2CCCCCC2)c1	-25%	-27%	3%	-51%	-16%	x	x	x	x
C1=C(CCNc2ncnc3c2[nH]c2ccccc23)CCCC1	5.2µM*	3.5µM*	0%	-88%	-3%	u	21µM*	6.5µM*	25%
CC1(C(=O)NCc2ccc3c(c2)OCO3)CCN1Cc1csc2ccccc12 (centres undefined)	x	11µM*	7%	-34%	x	16µM*	23µM*	3.7µM*	44%
O=C(Oc1c(CN2CCOCC2)cc(Cl)c2cccnc12)c1ccccc1Br	7%	3.2µM*	11%	-136%	-5%	-11%	u	u	1%
CC1(C(=O)Nc2ccc3c(c2)OCCO3)CCN1Cc1csc2ccccc12 (centres undefined)	x	-27%	4%	-23%	x	x	x	x	x
CN(C)C(=O)c1cccc(-c2cc(NC=O)c3ncc(-c4ccc(F)cc4)n3c2)c1	x	8.9µM*	10%	-15%	x	5.2µM*	-13%	u	17%
C[C@H](CO)N1C[C@H](C)[C@H](CN(C)S(=O)(=O)c2cccs2)Oc2ccc(NC(=O)Nc3ccc4c(c3)OCO4)cc2CC1=O	17%	u	-1%	2%	-7%	u	-24%	-16%	9%
CC[C@]12c3[nH]c4cc(-c5ccco5)ccc4c3CCN1C(=O)[C@@H](CC(=O)NCc1cccc(C(F)(F)F)c1)C[C@@H]2C(=O)N1CCN(C(=O)C2CC2)CC1	u	10µM*	1%	-5%	u	15µM*	u	u	25%
NC1=NC[C@@H](Cc2ccc(O)cc2)N1CCC12CC3CC(CC(C3)C1)C2	-27%	10µM*	1%	-64%	5%	-17%	-17%	9%	0%
COc1ccc(NC(=O)C(C)N(c2ccc(C)cc2)S(C)(=O)=O)cc1 (centres undefined)	x	6%	0%	0%	12%	x	x	x	x
CC(C)N(C(=O)c1sc2cc([N+](=O)[O-])ccc2c1Cl)C(C)C	16%	-7%	2%	-7%	1%	x	x	x	x
O=S(=O)(c1ccc(Cl)cc1)N1CCCC(c2nc(-c3ccc(F)cc3)no2)C1 (centres undefined)	u	2%	0%	-3%	-4%	x	x	x	x

Bioassay records: PubChem, National Center for Advancing Translational Sciences (NCATS)
